# Experimental data reported in article PMC5540273 (PLoS ONE, 2017).
# Columns and labels:
# Conditions in all cases: concentration: 1 μM, replicates: in singlicate; n = 1
# CDK4-cyclinD3 = system: CDK4-cyclinD3
# CDK4 = system: CDK4
# CDK5 = system: CDK5
# CDK7 = system: CDK7
# CDK8 = system: CDK8
# CDK9 = system: CDK9
# CDKL1 = system: CDKL1
# CDKL2 = system: CDKL2
# CDKL3 = system: CDKL3
# CDKL5 = system: CDKL5
# CHEK1 = system: CHEK1
# CHEK2 = system: CHEK2
# CIT = system: CIT
# CLK1 = system: CLK1
# CLK2 = system: CLK2
# CLK3 = system: CLK3
# CLK4 = system: CLK4
# CSF1R-autoinhibited = system: CSF1R-autoinhibited
# CSF1R = system: CSF1R
# CSK = system: CSK
# 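Note: KINOMEscan kinase panel screen.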
SMILES,%Inh (CDK4-cyclinD3) [%],%Inh (CDK4) [%],%Inh (CDK5) [%],%Inh (CDK7) [%],%Inh (CDK8) [%],%Inh (CDK9) [%],%Inh (CDKL1) [%],%Inh (CDKL2) [%],%Inh (CDKL3) [%],%Inh (CDKL5) [%],%Inh (CHEK1) [%],%Inh (CHEK2) [%],%Inh (CIT) [%],%Inh (CLK1) [%],%Inh (CLK2) [%],%Inh (CLK3) [%],%Inh (CLK4) [%],%Inh (CSF1R-autoinhibited) [%],%Inh (CSF1R) [%],%Inh (CSK) [%]
COc1cc2c(cc1OCCN1CCN(C)CC1)ncc1c3ccc(C#N)cc3[nH]c21,0,0,9,99.7,3,14,32,6,0,0,83,45,99.2,96.7,86,25,92.6,99.3,49,0
N#Cc1c(N2CCOCC2)sc(-c2ccn[nH]2)c1-c1ccc(Cl)cc1,2,29,15,43,0,0,0,0,0,0,15,15,24,6,0,16,0,8,34,17
Cc1nnc(-c2ccc3ncc(-c4ccc(S(C)=O)cc4)n3c2)o1 (stereo not drawn),0,0,0,0,13,0,0,4,2,10,0,0,38,0,0,0,0,7,17,0
Fc1ccc(-c2ncn(CCCN3CCOCC3)c2-c2cccnc2)cc1 [SB-211743],0,1,0,8,0,0,28,0,0,0,0,0,0,24,0,11,2,0,0,0
Cc1ccc(C(=O)NCC(N)=O)cc1-n1c(C)cc(OCc2ccc(F)cc2F)c(Br)c1=O,0,0,0,0,8,0,44,3,9,0,17,9,8,0,0,3,12,0,16,0
Cc1cccc(-c2nc(Nc3ccc4ncsc4c3)c3ccccc3n2)n1 [GW867588],0,7,0,17,43,3,1,0,1,0,0,7,13,1,9,0,0,4,0,3
Fc1ccc(-c2nn3c(OCC(F)(F)F)cccc3c2-c2ccncc2)cc1 [GW514784],0,46,0,0,57,0,8,4,0,0,0,30,99.1,2,0,0,0,36,0,0
Cc1nnc(-c2ccc(C)c(-c3ccc(C(=O)Nc4ccc(NS(C)(=O)=O)cc4)cc3)c2)o1 [GW702865],0,0,0,0,28,0,5,18,0,0,0,30,7,2,0,2,0,37,1,0
COCCNC(=O)c1ccc(-c2cc(C(=O)NC3CC3)cc(F)c2C)cc1 [GW868318],0,21,11,25,0,0,19,28,27,26,9,19,1,18,24,37,10,5,19,13
O=C(NCCCN1CCOCC1)c1cccc(Nc2nccc(Nc3ccc(Oc4ccccc4)cc3)n2)c1 [GW663929],0,16,0,20,34,19,5,28,0,0,9,40,9,22,28,0,11,9,33,88
O=c1cc(N2CCOCC2)nc2n(Cc3cccc4ccccc34)ccn12 [GSK2333389],0,0,0,0,13,1,0,4,0,0,20,0,9,48,3,0,31,0,4,0
CCc1ccnc(/C=C/c2n[nH]c3cc(Sc4ccccc4C(=O)NC)ccc23)c1,0,0,1,0,0,10,3,0,2,12,0,8,0,0,0,0,0,66,99.9,12
